TIM10 inh: growth inhibitors of isogenic TIM10 control yeast, primary screen, counter-screen for tim10-1 yeast inhibitor project, luminescence, uHTS; S. cerevisiae TIM10 strain growth, BacTiter-Glo luminescence, 24 h; inhibition, % at 10 µM; hit rate 1.4% among 330,000;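 active = inhibition of 40% or more at the single tested concentration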;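 also: wild-type TIM10 isogenic control strain grown at permissive 25 °C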
NALP1 inh: NALP1 inflammasome inhibitors in reconstituted yeast, colorimetric, S. cerevisiae, triplicate retest; S. cerevisiae NALP1/ASC/caspase-1 growth, X-gal OD620, 72 h; inhibition, % at 10 µM; hit rate 0.61% among 280,000; in the data active = inhibition mostly above about 24%, no sharp cut-off; inactive = mostly below about 32%
tim23-1 inh: growth inhibitors of tim23-1 mutant yeast, primary screen, luminescence, uHTS; S. cerevisiae tim23-1 growth, BacTiter-Glo luminescence, 24 h; inhibition, % at 20 µM; hit rate 1.3% among 330,000; AID 463212, 2010;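 active = growth inhibition of the mutant yeast at or above 50%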;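 also: temperature-sensitive mutant grown at 25 °C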
V-ATPase pH: regulators of yeast V-ATPase proton pumping, primary screen, pHLuorin cytosolic pH fluorescence; S. cerevisiae; response, % at 10 µM; hit rate 0.37% among 350,000; in the data active = response mostly above about 7.3%, no sharp cut-off; inactive = mostly below about 5.4%; also: actives read high
tim10-1 inh: growth inhibitors of tim10-1 mutant yeast, primary screen, luminescence, uHTS; S. cerevisiae tim10-1 ts strain growth, BacTiter-Glo, 24 h; inhibition, % at 20 µM; hit rate 2.2% among 330,000; AID 463190, 2010;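 active = inhibition of at least 40%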;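 also: mutant grown at 25 °C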
NLRP3 yeast inh: NALP3 inflammasome inhibitors in reconstituted yeast, primary screen, luminescence, uHTS. Yeast reconstituted NLRP3/ASC/caspase-1, beta-gal luminescence, 24 h. inhibition, % at 10 µM. hit rate 0.39% among 330,000. AID 2825, 2010;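 active = inhibition of 50% or more; inactive = inhibition below 50%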
tim23-1 conf: tim23-1 mutant yeast growth inhibitors, confirmation, luminescence, single concentration; shares compounds with tim23-1 inh; S. cerevisiae tim23-1 growth, BacTiter-Glo luminescence, 24 h; hit rate 83% among 4,400; inhibition, % at 20 µM; AID 463218, 2010;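 active = inhibition above about 39% in either of two replicate wells at 20 µM, limit read from the data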;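 also: temperature-sensitive tim23-1 mutant grown at 25 °C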
A number is an active result; - = inactive; . = no result shown. Shown are actives, neighbours in structure and some others; about 4.2% of the full set was active somewhere.

SMILES	TIM10 inh	NALP1 inh	tim23-1 inh	V-ATPase pH	tim10-1 inh	NLRP3 yeast inh	tim23-1 conf
CCc1ccc(OCC(=O)N/N=C(\C)c2ccc3c(c2)OCCO3)cc1	-	-	-	-	-	-	.
COC(=O)c1c(-c2ccc(S(C)(=O)=O)cc2)sc2ccc(OC)cc12	-	.	51.8	-	-	-	42.8
COc1cc(C(=O)N/N=C/c2ccc(OC(=O)c3cccc(C)c3)cc2)ccc1O	-	-	-	-	-	-	.
COc1ccccc1C(=O)NC(=S)Nc1cccc2cc(O)ccc12	-	-	53.5	-	-	-	46.0
CC[C@@H]1C(c2ccccc2)=NN(c2ccc(Br)cc2)[C@H]1C(=O)N1CCOC1=O	-	.	58.1	-	-	.	-
O=C(O)/C=C/C(=O)NNC(=O)c1ccc(Br)cc1	-	-	-	-	-	-	.
Cc1cnc(NC(=O)c2cc3c(s2)CCCC3)s1	-	-	54.8	-	-	-	46.8
CC(C)CC(=O)Nc1ccccc1N1CCN(C(=O)c2ccccc2)CC1	-	-	76	-	-	-	-
NC(=O)[C@H]1CC2(CC(c3cccc(NC(=O)COc4ccc(Cl)cc4)c3)=NO2)CN1C(=O)[C@H]1CCC(=O)N1 (some centres not stated)	-	-	-	-	-	-	.
CCn1c(Cn2nnc(-c3ccccc3)n2)nnc1SCc1ccc(Cl)c(Cl)c1	-	.	53	-	-	-	45
NC(=O)C1Cc2ccccc2CN1S(=O)(=O)c1cccs1 (configuration not stated)	-	-	-	-	-	-	.
O=C1C(=O)N(C/C=C/c2ccccc2)c2ccccc21	-	-	76	-	-	-	-
Cc1ccc(C2=Nc3ccccc3N=C(C(Cl)Cl)C2)cc1	-	-	52	-	-	-	49
Cn1c(=NC(=O)c2ccccc2[N+](=O)[O-])sc2cccc(F)c21	-	-	97	-	-	-	-
O=[N+]([O-])/C(C(Cl)=C(Cl)Cl)=C(\Nc1ccc(F)cc1)n1cncn1	-	-	75	.	-	-	-
O=Cc1ccccc1OCc1ccc2c(c1)OCO2	-	-	56.9	-	-	-	56.1
O=C(NC(=S)Nc1ccccc1N1CCCC1)c1ccco1	-	-	-	-	-	-	.
O=C(CSc1cccc[n+]1[O-])CSc1cccc[n+]1[O-]	-	-	71.0	-	-	-	61.3
Oc1c(Cl)cc(Cl)cc1CNc1nccs1	-	-	51	-	-	-	52
CCC1CCC(C(=O)NC(C(=O)Nc2ccc3c(c2)OCCO3)C(C)C)CC1 (configuration not stated)	-	-	-	-	-	-	.
CC(=O)Nc1ccc(S(=O)(=O)N2CCCCC2c2cccnc2)cc1 (configuration not stated)	-	-	-	-	-	-	.
Cc1ccsc1/C=c1\sc2ncnn2c1=O	-	-	-	-	-	-	.
CCOc1cc(C2C(C#N)=C(N)SC(N)=C2C#N)ccc1OCCN1CCOCC1	-	-	-	-	-	-	.
CCCCCc1nnc(NC(=O)Cc2ccc([N+](=O)[O-])cc2)s1	-	-	-	-	-	-	.
Cc1ccccc1-n1c(-c2csc(C)c2C)n[nH]c1=S	-	-	-	-	-	-	.
SMILES	TIM10 inh	NALP1 inh	tim23-1 inh	V-ATPase pH	tim10-1 inh	NLRP3 yeast inh	tim23-1 conf
Cc1[nH]c(-c2ccc3c(c2)OCO3)nc1C(=O)O	-	-	-	-	-	-	.
COc1ccccc1C(=O)NNC(=S)NC(=O)c1cccs1	-	-	-	-	-	-	.
CC(C)Cn1c(-c2ccco2)nc2c(c(=O)c3ccccc3n2C)c1=O	-	-	50	.	-	-	-
COc1ccc(-c2nc(N)nc(C)c2Oc2ccccc2Br)c(O)c1	-	-	50	-	-	-	47
CN(Cc1ccccc1)C(=S)NC(=O)c1cccs1	-	-	50.9	-	-	-	-
Cn1nnnc1Sc1ncnc2scc(-c3ccc(C(F)(F)F)cc3)c12	-	.	56	-	-	-	-
Cc1ccc(C(=O)N2CCN(c3ccc(C(F)(F)F)cn3)CC2)cc1	-	-	-	-	-	-	.
Cc1ccc(/C=C2\C(=O)ON=C2c2ccccc2)o1	-	-	52.5	-	-	-	52.8
O=C1/C(=C/c2ccc(Br)cc2)Oc2cc(O)ccc21	-	-	55.7	-	-	-	50.8
Nc1ccc(-n2cc(-c3ccccc3)[nH]c2=S)cc1	-	-	-	-	-	-	.
O=C1Cc2cc(S(=O)(=O)N3CCN(c4ccccc4)CC3)ccc2N1	-	-	-	-	-	-	.
CCCCCN=Cc1c(C)[nH]n(-c2nc3ccccc3s2)c1=O	-	-	56	-	-	-	48
CCOC(=O)CSc1nnc(-c2ccoc2C)n1-c1ccc(C)cc1	-	-	-	-	-	-	.
Cc1cc(C)c(C(=O)/C=C/C=C/c2ccccc2)c(=O)[nH]1	-	-	-	-	-	-	.
Oc1ccc(Cl)cc1C1=NNC(c2ccc(Cl)cc2)C1 (configuration not stated)	-	-	50	-	-	-	50
O=C(OCC(=O)N1CCc2ccccc21)c1ccc([N+](=O)[O-])o1	-	.	70	-	-	-	73
COc1ccc(/C(N)=N/OC(=O)Cc2ccc(C)cc2)cc1OC	-	-	-	-	-	-	.
O=C(NNC(=O)C1CC1)c1cc(Br)c(Br)s1	-	.	-	-	-	-	.
COc1ccc(-c2cc(-c3ccccc3O)[nH]n2)cc1	-	-	68.9	-	-	-	62.5
CCc1ccc(NC(=O)c2ccc3nc(N)sc3c2)cc1	-	40	54	-	-	-	-
CN1CCc2c(c3ccccc3n2Cc2ccccc2)C1	-	-	-	-	-	-	.
COc1ccc(-c2nc(C)ncc2-c2ccc(Cl)cc2)c(O)c1	-	-	-	-	-	-	.
COc1ccc(C2=[N+]([O-])C(C)(C)N(O)C2(C)C)cc1	-	-	-	-	-	-	.
Cc1ccc(NC2=C(Cl)C(=O)OC2OC(=O)c2ccccc2)c(C)c1 (configuration not stated)	-	-	-	-	-	-	.

From PubChem
